Measured values: PubChem BioAssay (Tox21)
Records with an inconclusive call do not appear. The source made the active and inactive calls. Unless noted, calls come from the whole dose curve; as a rule, active = well fitted curve in the direction sought with a large enough effect in the repeat runs; inconclusive = weak or mixed curves; inactive = no such curve, though single readings can be large; an effect the other way counts as inactive or inconclusive.

What was measured:
[1] = qHTS assay to identify aromatase inhibitors - cell viability counter screen (AID 743084);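 note: cells stimulated with testosterone during compound exposure; nearly all actives have a fitted effect of over 55% in size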
[2] = biological target: Aryl hydrocarbon receptor (Homo sapiens) (UniProt P35869); assay: qHTS assay to identify small molecule that activate the aryl hydrocarbon receptor (AhR) signaling pathway (AID 743085);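 note: HG2L7.5c1 human HepG2 liver cells with stably integrated DRE-driven firefly reporter; series mostly up to about 70 µM; nearly all actives have a fitted effect of over 15% in size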
In short: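 Compounds were tested in HepG2 hepatocellular carcinoma cells harbouring a stably integrated luciferase gene under control of 20 DREs. Increased reporter signal after 24 h treatment at 37C was taken as AhR activation.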

[3] = qHTS assay to identify small molecule that activate the aryl hydrocarbon receptor (AhR) signaling pathway - cell viability counter screen (AID 743086);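 note: HepG2 liver cells carrying the AhR DRE luciferase reporter; series mostly up to about 70 µM; nearly all actives have a fitted effect of over 45% in size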
In short: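 HepG2-AhR-luc (HG2L7.5c1) cells, 4000/well, treated 24 h at 37 C with compound; viability measured as CellTiter-Fluor fluorescence after 30 min in the same wells as the luciferase read.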

[4] = biological target: Peroxisome proliferator-activated receptor gamma (Homo sapiens) (UniProt P37231); assay: qHTS assay to identify small molecule agonists of the peroxisome proliferator-activated receptor gamma (PPARg) signaling pathway (AID 743094; active = well fitted activation curve with a large enough effect in the signal ratio in the repeat runs, not every such curve was filed as active; the % refers to the signal ratio)
In short: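 Stably transfected HEK293H cells (GeneBLAzer PPARg UAS-bla) were incubated with test substances for 17 h at 37C after a 5 h pre-incubation; beta-lactamase activity was then detected by FRET substrate fluorescence.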

[5] = biological target: Peroxisome proliferator-activated receptor gamma (Homo sapiens) (UniProt P37231); assay: qHTS assay to identify small molecule antagonists of the peroxisome proliferator-activated receptor gamma (PPARg) signaling pathway (AID 743191; calls by dose curve; note: series mostly up to about 63 µM; nearly all actives have a fitted effect of over 30% in size)
In short: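 GeneBLAzer PPARg UAS-bla HEK293H cells, 5 h post-plating, exposed to compounds 17 h at 37C. LiveBLAzer B/G FRET substrate added for 1 h at room temperature; beta-lactamase reporter read by fluorescence intensity.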

[6] = qHTS assay to identify small molecule antagonists of the peroxisome proliferator-activated receptor gamma (PPARg) signaling pathway - cell viability counter screen (AID 743194); details: Potency: co-treated with 50 nM rosiglitazone; note: nearly all actives have a fitted effect of over 55% in size
In short: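 Cytotoxicity counter screen in PPARg-bla HEK293H cells, same wells as reporter assay. Compounds plus 50 nM rosiglitazone (final) for 17 h at 37 C, then viability read by CellTiter-Glo luminescence.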

[7] = qHTS assay for small molecule agonists of the antioxidant response element (ARE) signaling pathway (AID 743202; active = well fitted activation curve with a large enough effect in the signal ratio in the repeat runs, not every such curve was filed as active; the % refers to the signal ratio)
In short: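 Agonist mode reporter screen: HepG2 cells with ARE-controlled beta-lactamase are incubated with test compounds for 16 h at 37 C, and beta-lactamase activity is measured as fluorescence of cleaved B/G FRET substrate.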

[8] = qHTS assay for small molecule agonists of the antioxidant response element (ARE) signaling pathway - cell viability counter screen (AID 743203; calls by dose curve; note: nearly all actives have a fitted effect of over 55% in size)
In short: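 Cells (ARE-bla HepG2, 2,000/well) receive DMSO-dissolved compounds after a 5 hrs rest. Plates incubate 16 hrs at 37C/5% CO2. CellTiter-Glo luminescence is then recorded after 30 min at room temperature.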

[9] = qHTS assay for small molecule activators of the heat shock response signaling pathway - cell viability counter screen (AID 743209); note: nearly all actives have a fitted effect of over 50% in size
In short: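 Quantitative HTS format, Tox21 10K library. HeLa cells carrying an HSE-driven beta-lactamase reporter were treated 5 h at 37 C, then assessed for viability by CellTiter-Glo luminescence.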

[10] = qHTS assay for small molecule activators of the heat shock response signaling pathway (AID 743210; active = well fitted activation curve with a large enough effect in the signal ratio in the repeat runs, with a control signal flat, not every such curve was filed as active; the % refers to the signal ratio;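 note: HeLa cells with beta-lactamase reporter driven by heat shock elements; series mostly up to about 63 µM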)
In short: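 Quantitative high-throughput format using an engineered HeLa line in which heat shock response elements drive beta-lactamase; after 5 h with compound, cells received a B/G FRET substrate and fluorescence was read.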

[11] = qHTS assay to identify small molecule agonists of the peroxisome proliferator-activated receptor delta (PPARd) signaling pathway - cell viability counter screen (AID 743211); note: nearly all actives have a fitted effect of over 55% in size
In short: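 Counter screen for cytotoxicity run in parallel with the PPARd reporter screen. Beta-lactamase reporter HEK293H cells exposed to compounds 17 h; ATP-based CellTiter-Glo luminescence quantified viability.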

[12] = biological target: Peroxisome proliferator-activated receptor delta (Homo sapiens) (UniProt Q03181); assay: qHTS assay to identify small molecule agonists of the peroxisome proliferator-activated receptor delta (PPARd) signaling pathway (AID 743212; calls by dose curve)
In short: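 Quantitative high-throughput agonist screen in a HEK293H beta-lactamase reporter line under UAS control. Compounds in DMSO, at 37 C. Fluorescence read after 2 h with FRET substrate at room temperature.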

[13] = qHTS assay to identify small molecule antagonists of the peroxisome proliferator-activated receptor delta (PPARd) signaling pathway - cell viability counter screen (AID 743213); note: nearly all actives have a fitted effect of over 50% in size
In short: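 HEK293H cells with the PPARd UAS-bla reporter, co-treated 17 h at 37 C with compounds and L165041 (300 nM final), were lysed with CellTiter-Glo. Luminescence indicated viable cell content.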

[14] = biological target: Peroxisome proliferator-activated receptor delta (Homo sapiens) (UniProt Q03181); assay: qHTS assay to identify small molecule antagonists of the peroxisome proliferator-activated receptor delta (PPARd) signaling pathway (AID 743215; active = well fitted inhibition curve with a large enough effect in the signal ratio in the repeat runs, not every such curve was filed as active; the % refers to the signal ratio;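 note: cells stimulated with agonist L165041 at 300 nM final during compound exposure; series mostly up to about 62 µM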)
In short: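 Antagonist-mode beta-lactamase reporter screen: HEK293H cells with UAS-bla under PPARd control, stimulated by 300 nM L165041 (final) alongside test compound for 17 h at 37 C, then FRET fluorescence after 2 h substrate incubation.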

[15] = biological target: Bile acid receptor (Homo sapiens) (UniProt Q96RI1); assay: qHTS assay to identify small molecule antagonists of the farnesoid-X-receptor (FXR) signaling pathway (AID 743217; active = well fitted inhibition curve with a large enough effect in the signal ratio in the repeat runs, not every such curve was filed as active; the % refers to the signal ratio)
In short: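 Beta-lactamase reporter under UAS control in HEK 293T cells; compound exposure 16 h at 37 °C in the presence of chenodeoxycholic acid (50 uM final); signal from B/G FRET substrate after 2 h at room temperature.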

[16] = qHTS assay to identify small molecule agonists of the farnesoid-X-receptor (FXR) signaling pathway - cell viability counter screen (AID 743218); note: nearly all actives have a fitted effect of over 45% in size
In short: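 In GeneBLAzer FXR-UAS-bla HEK 293T cells, compounds act for 16 h at 37 C. Cell viability is then scored in the reporter wells by CellTiter-Glo, 30 min at RT, luminescence.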

[17] = biological target: Bile acid receptor (Homo sapiens) (UniProt Q96RI1); assay: qHTS assay to identify small molecule agonists of the farnesoid-X-receptor (FXR) signaling pathway (AID 743220; active = well fitted activation curve with a large enough effect in the signal ratio in the repeat runs, not every such curve was filed as active; the % refers to the signal ratio)
In short: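 Beta-lactamase reporter under UAS control in GeneBLAzer FXR HEK 293T cells (5000/well) measured with LiveBLAzer FRET substrate after 2 h at room temperature. Compound exposure lasted 16 h at 37C.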

[18] = qHTS assay to identify small molecule antagonists of the farnesoid-X-receptor (FXR) signaling pathway - cell viability counter screen (AID 743221; active = well fitted cell-killing curve with a large enough effect in the repeat runs, not every such curve was filed as active; note: nearly all actives have a fitted effect of over 50% in size)
In short: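 Multiplexed counter screen: viability of FXR-bla HEK 293T cells under agonist stimulation by chenodeoxycholic acid (50 uM, final) and test compound for 16 h at 37 C, measured by CellTiter-Glo luminescence in the reporter wells.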

[19] = biological target: Vitamin D3 receptor (Homo sapiens) (UniProt P11473); assay: qHTS assay to identify small molecule agonists of the vitamin D receptor (VDR) signaling pathway (AID 743222; calls by dose curve)
In short: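 Agonist activity measured in VDR-bla reporter cells. Exposure 16 h, 37C, 5% CO2; detection by B/G FRET substrate, 2 h RT.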

[20] = biological target: Vitamin D3 receptor (Homo sapiens) (UniProt P11473); assay: qHTS assay to identify small molecule antagonists of the vitamin D receptor (VDR) signaling pathway (AID 743223; active = well fitted inhibition curve with a large enough effect in the signal ratio in the repeat runs, not every such curve was filed as active; the % refers to the signal ratio)
In short: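 Cells carrying a VDR-driven beta-lactamase reporter (VDR-bla) were co-treated with compound and 3 nM final 1alpha,25-dihydroxyvitamin D3 for 16 h at 37C; reporter activity was measured as FRET substrate fluorescence after 2 h at room temperature.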

Measured: Potency

Aryl hydrocarbon receptor (Homo sapiens), sequence (P35869 whole entry, looked up): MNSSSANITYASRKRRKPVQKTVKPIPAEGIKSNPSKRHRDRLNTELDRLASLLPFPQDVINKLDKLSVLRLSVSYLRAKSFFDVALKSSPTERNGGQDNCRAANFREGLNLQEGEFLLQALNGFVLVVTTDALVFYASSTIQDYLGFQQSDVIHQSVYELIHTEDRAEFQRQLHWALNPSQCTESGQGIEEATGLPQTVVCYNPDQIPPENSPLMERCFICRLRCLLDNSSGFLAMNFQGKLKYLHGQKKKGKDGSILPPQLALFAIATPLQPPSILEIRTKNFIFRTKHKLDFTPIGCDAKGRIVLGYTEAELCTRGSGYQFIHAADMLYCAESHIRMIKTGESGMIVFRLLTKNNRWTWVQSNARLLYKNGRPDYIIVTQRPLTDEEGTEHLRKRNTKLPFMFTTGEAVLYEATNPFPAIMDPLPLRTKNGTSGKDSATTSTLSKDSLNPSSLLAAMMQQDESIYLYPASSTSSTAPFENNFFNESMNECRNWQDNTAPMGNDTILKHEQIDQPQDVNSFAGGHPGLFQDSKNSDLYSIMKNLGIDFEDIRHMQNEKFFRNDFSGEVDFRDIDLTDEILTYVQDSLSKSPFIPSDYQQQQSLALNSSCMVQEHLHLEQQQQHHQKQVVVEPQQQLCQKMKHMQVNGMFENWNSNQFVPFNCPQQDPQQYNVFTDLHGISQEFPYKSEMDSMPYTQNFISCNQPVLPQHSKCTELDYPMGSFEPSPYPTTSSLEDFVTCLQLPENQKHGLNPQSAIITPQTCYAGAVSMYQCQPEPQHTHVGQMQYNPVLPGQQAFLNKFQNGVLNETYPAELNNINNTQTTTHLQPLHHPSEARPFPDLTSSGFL
Peroxisome proliferator-activated receptor gamma (Homo sapiens), sequence (P37231 whole entry, looked up): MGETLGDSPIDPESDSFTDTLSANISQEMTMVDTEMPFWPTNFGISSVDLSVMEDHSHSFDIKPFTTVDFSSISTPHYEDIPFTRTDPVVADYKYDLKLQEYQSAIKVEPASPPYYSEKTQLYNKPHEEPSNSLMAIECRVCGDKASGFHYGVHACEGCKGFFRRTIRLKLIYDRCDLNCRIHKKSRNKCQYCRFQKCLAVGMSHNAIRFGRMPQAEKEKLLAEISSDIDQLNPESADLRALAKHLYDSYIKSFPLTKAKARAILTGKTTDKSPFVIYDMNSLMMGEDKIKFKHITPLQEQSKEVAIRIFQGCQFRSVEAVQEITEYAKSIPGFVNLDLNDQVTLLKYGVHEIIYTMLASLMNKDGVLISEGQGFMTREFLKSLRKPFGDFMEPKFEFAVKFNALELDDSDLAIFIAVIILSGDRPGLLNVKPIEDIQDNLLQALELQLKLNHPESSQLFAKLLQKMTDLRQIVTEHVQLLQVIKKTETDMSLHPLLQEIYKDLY
Vitamin D3 receptor (Homo sapiens), sequence (P11473 whole entry, looked up): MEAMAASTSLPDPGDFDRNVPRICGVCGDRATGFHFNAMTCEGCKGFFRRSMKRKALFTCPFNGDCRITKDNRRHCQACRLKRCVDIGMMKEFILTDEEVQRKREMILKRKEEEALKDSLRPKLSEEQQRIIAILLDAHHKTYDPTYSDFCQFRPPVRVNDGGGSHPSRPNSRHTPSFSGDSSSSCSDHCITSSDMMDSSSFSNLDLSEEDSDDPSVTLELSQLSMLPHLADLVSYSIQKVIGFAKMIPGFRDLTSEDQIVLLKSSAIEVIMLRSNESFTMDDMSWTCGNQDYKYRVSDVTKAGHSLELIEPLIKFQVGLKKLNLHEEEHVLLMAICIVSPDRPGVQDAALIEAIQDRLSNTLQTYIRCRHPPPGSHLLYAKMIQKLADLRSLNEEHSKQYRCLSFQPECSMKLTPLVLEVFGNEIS
Bile acid receptor (Homo sapiens), sequence (Q96RI1 whole entry, looked up): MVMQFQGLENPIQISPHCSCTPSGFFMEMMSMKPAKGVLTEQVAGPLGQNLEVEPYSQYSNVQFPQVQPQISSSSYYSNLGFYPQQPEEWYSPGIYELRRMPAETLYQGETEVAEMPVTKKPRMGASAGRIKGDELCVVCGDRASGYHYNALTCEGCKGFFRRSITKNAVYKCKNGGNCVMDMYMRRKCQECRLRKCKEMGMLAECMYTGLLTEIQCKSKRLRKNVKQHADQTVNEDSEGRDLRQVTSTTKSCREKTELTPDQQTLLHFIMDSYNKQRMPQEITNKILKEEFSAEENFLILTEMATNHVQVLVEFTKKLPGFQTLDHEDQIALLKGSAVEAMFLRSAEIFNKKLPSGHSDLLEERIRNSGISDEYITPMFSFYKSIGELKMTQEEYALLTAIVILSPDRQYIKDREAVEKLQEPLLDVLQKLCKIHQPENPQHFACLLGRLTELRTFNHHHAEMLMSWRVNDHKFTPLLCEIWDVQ
Peroxisome proliferator-activated receptor delta (Homo sapiens), sequence (Q03181 whole entry, looked up): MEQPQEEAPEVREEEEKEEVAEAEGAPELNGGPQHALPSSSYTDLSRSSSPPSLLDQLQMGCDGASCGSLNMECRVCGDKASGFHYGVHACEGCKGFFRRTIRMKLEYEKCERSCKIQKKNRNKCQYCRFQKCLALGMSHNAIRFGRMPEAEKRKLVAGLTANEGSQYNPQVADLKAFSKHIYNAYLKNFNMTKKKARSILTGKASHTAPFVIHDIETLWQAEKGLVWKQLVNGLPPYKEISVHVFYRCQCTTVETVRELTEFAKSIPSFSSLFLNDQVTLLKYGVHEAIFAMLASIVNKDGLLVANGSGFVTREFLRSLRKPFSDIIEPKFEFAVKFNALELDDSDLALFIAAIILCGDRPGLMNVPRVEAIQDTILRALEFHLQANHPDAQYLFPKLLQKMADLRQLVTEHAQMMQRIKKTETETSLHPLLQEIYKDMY

CN(C)CCc1c[nH]c2cccc(OP(=O)(O)O)c12
inactive: [1] | [2] | [3] | [4] | [5] | [6] | [7] | [8] | [9] | [10] | [11] | [12] | [13] | [14] | [15] | [16] | [17] | [18]

CC(C)(C)C(=O)Cl
inactive: [1] | [2] | [3] | [4] | [5] | [6] | [7] | [8] | [9] | [10] | [11] | [12] | [13] | [14] | [15] | [16] | [17] | [18]

O=c1[nH]oc2c1CCNC2
inactive: [1] | [2] | [3] | [4] | [5] | [6] | [7] | [8] | [9] | [10] | [11] | [12] | [13] | [14] | [16] | [18]

CC(C)NCC(O)c1ccc([N+](=O)[O-])cc1 (centres undefined)
inactive: [1] | [2] | [3] | [4] | [5] | [6] | [7] | [8] | [9] | [10] | [12] | [14] | [15] | [16] | [17] | [18] | [19] | [20]

COC(=O)c1ccc(CBr)cc1
inactive: [1] | [2] | [3] | [4] | [5] | [6] | [7] | [8] | [9] | [10] | [11] | [12] | [14] | [16] | [18] | [19] | [20]

C#CCOC(=O)/C=C(C)/C=C/CC(C)CCCC(C)C (centres undefined)
inactive: [1] | [2] | [3] | [4] | [5] | [6] | [7] | [8] | [9] | [10] | [11] | [12] | [14] | [15] | [16] | [17] | [18] | [19] | [20]

CC1NCCOC1c1ccccc1 (centres undefined)
inactive: [1] | [2] | [3] | [4] | [5] | [6] | [7] | [8] | [9] | [10] | [12] | [14] | [16] | [18] | [19] | [20]

NCCOS(=O)(=O)O
inactive: [1] | [2] | [3] | [4] | [5] | [6] | [7] | [8] | [9] | [10] | [11] | [12] | [14] | [15] | [16] | [17] | [18] | [19] | [20]

ClCCCCl
inactive: [1] | [2] | [3] | [4] | [5] | [6] | [7] | [8] | [9] | [10] | [11] | [12] | [15] | [16] | [17] | [18] | [19] | [20]

C=CCc1cc(OC)c2c(c1)OCO2
inactive: [1] | [2] | [3] | [4] | [5] | [6] | [7] | [8] | [9] | [10] | [11] | [12] | [13] | [14] | [16] | [18] | [20]

O=C(Cl)C(Cl)(Cl)Cl
inactive: [1] | [2] | [3] | [4] | [5] | [6] | [7] | [8] | [9] | [10] | [11] | [12] | [14] | [15] | [16] | [17] | [18] | [20]

CCOc1cc(OP(=S)(OC)OC)nc(CC)n1
inactive: [1] | [2] | [3] | [4] | [5] | [6] | [7] | [8] | [9] | [10] | [12] | [13] | [14] | [16] | [18] | [19]

C=C(C)[C@H]1CN[C@H](C(=O)O)[C@H]1CC(=O)O
inactive: [1] | [2] | [3] | [4] | [5] | [6] | [7] | [8] | [9] | [10] | [11] | [12] | [13] | [14] | [16] | [18] | [19] | [20]

CCN(CC)C1CCCCC1
inactive: [1] | [2] | [3] | [4] | [5] | [6] | [7] | [8] | [9] | [10] | [11] | [12] | [13] | [14] | [15] | [16] | [17] | [18] | [19] | [20]

COc1ccc(C=O)cc1O
inactive: [1] | [2] | [3] | [4] | [5] | [6] | [7] | [8] | [9] | [10] | [11] | [12] | [13] | [14] | [15] | [16] | [17] | [18]

CCC1(c2cccc(O)c2)CCCCN(C)C1 (centres undefined)
inactive: [1] | [2] | [3] | [4] | [5] | [6] | [7] | [8] | [9] | [10] | [11] | [12] | [13] | [14] | [16] | [18] | [19] | [20]
